From PubChem
Sampled rows, rich in hits. Any-hit rate of the full collection: about 5.7%.
KB-V1 cytotox: qHTS assay for MDR1-selective chemotherapeutics: Primary screen using the drug-selected MDR subline cells KB-V1; KB-V1 MDR cells viability, CellTiter-Glo, 72 h; 3.4% of 400,000 active; Potency, µM (highest dose often 46.1 µM), actives largely listed as cytotoxic; note: nearly all actives have a fitted effect of over 60% in size
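Cells of the MDR subline KB-V1 are plated, dosed with compound at multiple concentrations, and incubated 72 h at 37 degrees C; CellTiter-Glo is then added and luminescence read after 10 min.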
PI4K2A inh: qHTS for small molecular inhibitors of PI4K2A | 0.13% of 420,000 active | AID 1346378, 2018 | purified PI4K2A, ADP-Glo luminescence, 1 h; active compounds read low | activity change, negative = inhibition, % at 76.9 µM; in the data active = activity change below about -50%; inconclusive = mostly about -30% to -49%
Target sequence (Q9BTU6 whole entry, looked up): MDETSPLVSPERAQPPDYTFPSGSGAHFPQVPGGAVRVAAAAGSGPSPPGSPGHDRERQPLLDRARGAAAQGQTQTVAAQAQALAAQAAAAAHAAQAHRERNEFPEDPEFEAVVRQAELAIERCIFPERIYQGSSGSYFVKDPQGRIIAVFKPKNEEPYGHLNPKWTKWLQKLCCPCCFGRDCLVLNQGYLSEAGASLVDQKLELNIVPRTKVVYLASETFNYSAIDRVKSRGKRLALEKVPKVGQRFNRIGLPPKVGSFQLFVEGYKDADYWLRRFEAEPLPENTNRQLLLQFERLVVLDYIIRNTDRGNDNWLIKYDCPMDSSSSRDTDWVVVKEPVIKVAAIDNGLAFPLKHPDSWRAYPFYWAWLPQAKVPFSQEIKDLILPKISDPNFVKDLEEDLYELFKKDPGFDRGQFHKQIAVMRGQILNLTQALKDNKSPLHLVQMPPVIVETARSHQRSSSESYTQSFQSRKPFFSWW
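ADP-Glo luminescence measured ADP generated by PI4K2A enzyme (4 ug/mL before mixing) with 1.2 mM PI substrate (pre-mix) and 300 microM ATP (pre-mix). Tris pH7.5 buffer with MgCl2, Triton X-100; 1 h reaction at ambient temperature.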
Nrf2 inh: Nrf2 qHTS screen for inhibitors | A549 ARE-Fluc reporter, luciferase luminescence, 18-24 h | 2.1% of 360,000 active | Potency, µM (highest dose often 46 µM), actives largely listed as inhibitors | AID 504444, 2011; note: nearly all actives have a fitted effect of over 60% in size
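Concentration-response testing used A549 ARE_Fluc cells at 5000 cells/well. Following an 18-24 h compound incubation, viability was read by fluorescence (Ex 405/Em 525) and luciferase output by luminescence.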
Giardia kill: Small Molecules that selectively kill Giardia lamblia: qHTS. Giardia lamblia trophozoite viability. 0.15% of 340,000 active. AID 540267, 2011. activity change, % at 7.66 µM, hits read low; in the data active = activity change below about -80%; inconclusive = between about -30% and that limit;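 note: parasites exposed to compound for two days anaerobically before the ATP read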
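Killing of trophozoites was scored by loss of ATP luminescence after a 48 hrs anaerobic exposure to compounds at 37 deg C, using 100 cells per well.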
A549 viability: Nrf2 qHTS screen for inhibitors: counterscreen for cytotoxicity. Potency, µM (top dose mostly 46 µM), actives largely listed as inhibitors. A549 ARE-Fluc cells, CellTiter-Fluor viability, 18-24 h. AID 504648, 2011. 0.16% of 390,000 active
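A549 ARE_Fluc cells in 5% FBS OPTI-MEM were exposed to compounds in concentration-response for 18-24 h at 37 deg C. Viability was read by CellTiter-Fluor fluorescence (Ex 405/Em 525) after 30 min, before the luciferase read.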
KB-3-1 cytotox: qHTS assay for MDR1-selective chemotherapeutics: Primary screen using the parental adenocarcinoma cell KB-3-1; Potency, µM (titrated, usually from 46.1 µM), actives largely listed as cytotoxic; AID 1347075, 2019; 1.4% of 400,000 active; KB-3-1 viability, CellTiter-Glo ATP luminescence, 72 h; note: nearly all actives have a fitted effect of over 60% in size
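Viability of parental KB-3-1 cells, measured by CellTiter-Glo luminescence, followed a 72 h incubation at 37 °C with pinned compounds in phenol-red-free DMEM containing 10% FBS.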
Numbers stand for hits; [ ] = dose if it differs, or a comment. Unless noted, calls come from the whole dose curve; as a rule, active = well fitted curve in the direction sought with a large enough effect; inconclusive = small, poorly fitted or top-dose-only effect, or another doubt; inactive = no such curve, though single readings can be large; an effect the other way counts as inactive or inconclusive.

Screening O=C(Nc1ccccc1-c1ccccc1)c1ccccc1Br returned KB-V1 cytotox inconclusive, PI4K2A inh inactive, Nrf2 inh inactive, Giardia kill inactive, A549 viability inactive and KB-3-1 cytotox inactive.
Screening CCOC(=O)C1=CN(C(=O)OC(C)(C)C)C(CN2C(=O)COCC2=O)C1 (stereo not drawn) returned Nrf2 inh inactive, Giardia kill inactive and A549 viability inactive.
COc1ccccc1NC(=O)CN(Cc1ccco1)C(=O)c1cncc(Br)c1 was read as KB-V1 cytotox inconclusive, PI4K2A inh inactive, Nrf2 inh inactive, Giardia kill inactive, A549 viability inactive and KB-3-1 cytotox inactive.
`COc1ccc(S(=O)(=O)NCCc2sc(-c3ccccc3)nc2C)cc1OC` gave KB-V1 cytotox inconclusive, PI4K2A inh inactive, A549 viability inactive and KB-3-1 cytotox inactive.
`CCC(=O)Nc1nc(C)c(-c2csc(Nc3ccc(C(=O)O)cc3)n2)s1` gave KB-V1 cytotox inactive, PI4K2A inh inactive, Nrf2 inh inactive, Giardia kill inactive, A549 viability inactive and KB-3-1 cytotox inactive.
For Cc1ccc(-c2nc(CSc3nc4ccccc4c(=O)n3C)cs2)cc1 the results were KB-V1 cytotox 12µM, PI4K2A inh inactive, Nrf2 inh inactive, Giardia kill inactive, A549 viability inconclusive and KB-3-1 cytotox inconclusive.
For O=C(c1ccc(S(=O)(=O)N2CCCCCC2)cc1)N1CCN(Cc2ccccc2)CC1 the results were KB-V1 cytotox inconclusive, PI4K2A inh inactive, Nrf2 inh inconclusive, Giardia kill inactive, A549 viability inactive and KB-3-1 cytotox inactive.
For Cc1sc2ncnc(NCC(c3ccco3)N(C)C)c2c1C (stereo not drawn) the results were KB-V1 cytotox 18µM, PI4K2A inh inactive, Nrf2 inh inactive, Giardia kill inactive, A549 viability inactive and KB-3-1 cytotox inactive.
For CCCOc1ccc(CN(C(=O)c2cccc(OC)c2)C2CCS(=O)(=O)C2)cc1 (stereo not drawn) the results were KB-V1 cytotox inactive, PI4K2A inh inactive, Nrf2 inh inactive, Giardia kill inactive, A549 viability inactive and KB-3-1 cytotox inactive.
For COc1ccccc1N1CCN(C(=O)c2c(-c3ccccc3Cl)noc2C)CC1 the results were KB-V1 cytotox inconclusive, PI4K2A inh inactive, Nrf2 inh inactive, Giardia kill inactive, A549 viability inactive and KB-3-1 cytotox 21µM.
For COc1ccc(-n2c(SCC(=O)NCCCSC)nnc2-c2ccncc2)cc1 the results were PI4K2A inh inactive.
For COc1ccc(Cl)cc1C(=O)Nc1ccc(-c2nnc3n2CCCCC3)cc1 the results were KB-V1 cytotox inactive, PI4K2A inh inactive, Nrf2 inh 23.1µM, A549 viability inactive and KB-3-1 cytotox inactive.
`CCN1C(=O)/C(=C2/Sc3ccccc3N2CC)S/C1=N\c1ncn[nH]1` gave KB-V1 cytotox 23.1µM, PI4K2A inh inactive, Nrf2 inh inconclusive, Giardia kill inactive, A549 viability inconclusive and KB-3-1 cytotox inactive.
Screening COc1cccc(/C=C2\CC3(OC(=O)c4cccc(F)c4)CCCN2C3)c1 (stereo not drawn) returned PI4K2A inh inactive.
Screening COc1cc(C2c3cc4c(cc3OC(N3CCOCC3)C2C)OCO4)cc(OC)c1OC(C)=O (stereo not drawn) returned KB-V1 cytotox inconclusive, PI4K2A inh inactive, Nrf2 inh inactive, Giardia kill inactive, A549 viability inactive and KB-3-1 cytotox inconclusive.
`CCOC(=O)[C@@]12CCC3=C1N(CCC3)C(=O)[C@H](CC(=O)NCCCN1CCCC1=O)C2` gave PI4K2A inh inactive.
COc1cc2nc(C3CCC3)nc(N3CCN(c4ccccn4)CC3)c2cc1OC was read as KB-V1 cytotox inconclusive, PI4K2A inh inactive, Nrf2 inh 26µM, Giardia kill inactive, A549 viability inconclusive and KB-3-1 cytotox inconclusive.
`N#CNC(=Nc1cccc(F)c1)SCc1ccccc1` gave KB-V1 cytotox inconclusive, PI4K2A inh inactive, Nrf2 inh inactive, Giardia kill inactive, A549 viability inactive and KB-3-1 cytotox inactive.
For Fc1ccc(C2=Nn3c(nnc3C3CCCCC3)SC2)cc1 the results were PI4K2A inh inactive.
For Cc1nc(-c2ccc(S(=O)(=O)N3CCN(Cc4ccccc4)CC3)s2)cs1 the results were KB-V1 cytotox inconclusive, PI4K2A inh inactive, Nrf2 inh 16.4µM, Giardia kill inactive, A549 viability inactive and KB-3-1 cytotox inconclusive.
`COc1ccc(S(=O)(=O)N2CCC(NC(=O)OCc3c(Cl)cccc3Cl)CC2)cc1` gave KB-V1 cytotox 8.2µM, PI4K2A inh inactive, Nrf2 inh inactive, Giardia kill inactive, A549 viability inactive and KB-3-1 cytotox inactive.
`CCN(C(=O)COC(=O)C1CCC(C(C)(C)C)CC1)c1c(N)n(Cc2ccccc2)c(=O)[nH]c1=O` (stereo not drawn) gave KB-V1 cytotox inactive, PI4K2A inh inactive, Nrf2 inh 13µM, Giardia kill inactive, A549 viability inactive and KB-3-1 cytotox inconclusive.
`COC(=O)c1ccccc1NC(=O)C1CCCN(C(=O)c2cnn(-c3ccc(F)cc3)c2-n2cccc2)C1` (stereo not drawn) gave KB-V1 cytotox 18µM, PI4K2A inh inactive, Nrf2 inh inactive, A549 viability inactive and KB-3-1 cytotox inconclusive.
`CCc1c(C)nc2ncnn2c1N1CCC(C(=O)Nc2ccccc2)CC1` gave KB-V1 cytotox inconclusive, PI4K2A inh inactive, Nrf2 inh inactive, Giardia kill inactive, A549 viability inactive[1.84 µM] and KB-3-1 cytotox inactive.
Cc1noc(C)c1-c1ccc2ncnc(NCc3cccc(C(F)(F)F)c3)c2c1 was read as Nrf2 inh inconclusive and A549 viability inactive.
`Cc1nc(N2CCN(c3ccccn3)CC2)c2c(C)c(C(=O)Nc3ccccc3F)sc2n1` gave KB-V1 cytotox inconclusive, PI4K2A inh inactive, Nrf2 inh 16.4µM, Giardia kill inactive, A549 viability inactive and KB-3-1 cytotox 20.6µM.
COc1ccc(N(C)S(=O)(=O)c2cccc(C(=O)Nc3nc4ccccc4[nH]3)c2)cc1 was read as KB-V1 cytotox 16µM, PI4K2A inh inactive, Nrf2 inh 23µM, Giardia kill inactive, A549 viability inactive and KB-3-1 cytotox inconclusive.
For CCOC(=O)/C(=N\Nc1ccc(Cl)cc1)c1csc(Nc2ccccc2)n1 the results were KB-V1 cytotox inactive, PI4K2A inh inactive, Nrf2 inh 16µM, Giardia kill inactive, A549 viability inconclusive and KB-3-1 cytotox inactive.
For Cc1ccc(C)c(N2C(=O)N(C)c3ccccc3S2(=O)=O)c1 the results were KB-V1 cytotox inactive, PI4K2A inh inactive, A549 viability inactive and KB-3-1 cytotox inactive.
For COc1ccc(C(=O)C2(C(=O)NCc3ccccc3)CC(c3ccccn3)=NO2)cc1 (stereo not drawn) the results were PI4K2A inh inactive.
Screening Cc1ccc(C=Nn2c(-c3n[nH]c4c3CCC4)n[nH]c2=S)s1 returned PI4K2A inh inactive.
